{"source": "PubChem BioAssay (NCATS)", "note": "Results filed as inconclusive are left out. Values without a mark were called inactive. Calls of active or inactive are those of the source. The call rests on the fitted dose curve; in most records, active means well fitted inhibition curve with a large enough effect; inconclusive means small, poorly fitted or top-dose-only effect; inactive means flat fitted curve, though single readings scatter. On the % scale 0 is the no-effect control and ±100 the full control effect; potency means the concentration at half of the fitted maximal effect.", "data": [{"system": "HEK293", "assay": "Cytotoxic Profiling of Annotated Libraries Using Quantitative High-Throughput Screening (AID 1296008); further: nearly all actives have a fitted effect of over 60% in size", "conditions": "Five cell lines viability, CellTiter-Glo ATP luminescence, 48-72 h; max response: active compounds read low", "text": "Cell-based phenotypic screening is a commonly used approach to discover biological pathways, novel drug targets, chemical probes and high-quality hit-to-lead molecules. Many hits identified from high-throughput screening campaign are ruled out through a series of follow-up potency, selectivity/specificity, and cytotoxicity assays. Prioritization of molecules with little or no cytotoxicity for a more in-depth downstream evaluation influence the future direction of projects, so cytotoxicity profiling of the screening libraries at early stage is essential for increasing the likelihood of candidate success. […] For the annotated library, we also examined the primary targets and mechanistic pathways regularly associated with cell death. To our knowledge, this is the first study to use high-throughput screening to profile large libraries for cytotoxicity assessment in both normal and cancer cell lines. In summary, the results generated here constitutes a valuable resource for the scientific community and provides insight on identifying cytotoxic compounds with particular mechanisms of action, and prioritizing compounds with suitable cytotoxicity profile for further evaluation.\nA pintool (Kalypsys) was used to transfer 23 nL of compound solution to the 1536-well assay plates. After 48 or 72 hr incubation at 37 degree Celsius, 5% CO2 and 95% humidity, 2.5 uL of CellTiter-Glo (Promega) was dispensed into each well using a dispenser (Aspect Automation, St. Paul, MN) with solenoid valves (Lee Valves, Westbrook CT). Plates were left at room temperature for 10 min before imaging the ATP-coupled luminescence using a ViewLux microplate imager (PerkinElmer, Waltham, MA).", "units": {"max response": "%"}, "values": [{"smiles": "O=C(N[C@H]1N=C(c2ccccc2F)c2cccc3c2N(CC3)C1=O)c1cc2ccccc2[nH]1", "max response": -7.34}, {"smiles": "CCC(=O)OC1(c2ccccc2)CCN(C)CC1", "max response": -12.2}, {"smiles": "COP(=O)(OC)OC=C(Cl)Cl", "max response": -1.59}, {"smiles": "CC(CC(C(N)=O)(c1ccccc1)c1ccccc1)N(C)C", "note": "(stereo not given)", "outcome": "inactive"}, {"smiles": "CN(C)CCc1c[nH]c2cccc(O)c12", "max response": -13.6}, {"smiles": "COP(=O)(OC)C(O)C(Cl)(Cl)Cl", "note": "(stereo not given)", "outcome": "inactive"}, {"smiles": "Nc1ccc(Cl)cc1C(=O)c1ccccc1F", "max response": -6.5}, {"smiles": "ClCc1cccc(Cl)c1", "max response": -1.26}, {"smiles": "C=CCN1CC[C@]23CCCC[C@H]2[C@H]1Cc1ccc(O)cc13", "max response": -6.38}, {"smiles": "COCC(=O)N(c1c(C)cccc1C)C(C)C(=O)OC", "note": "(stereo not given)", "max response": -19.3}, {"smiles": "COc1cc(CC(C)N)cc2c1OCO2", "note": "(stereo not given)", "max response": -16.7}, {"smiles": "C[C@]12CC[C@H]3[C@@H](CCC4=CC(=O)CC[C@@]43C)[C@@H]1CC[C@@H]2C(=O)O", "max response": -4.71}, {"smiles": "CCS(=O)(=O)C(C)(C)S(=O)(=O)CC", "max response": 1.49}, {"smiles": "CN1[C@@H]2CC[C@H]1CC(OC(=O)c1cc(Cl)cc(Cl)c1)C2", "note": "(stereo not given in full)", "Potency": "26.6 µM (active)"}, {"smiles": "C[C@@H]1C[C@@H]([C@H](O)CC2CC(=O)NC(=O)C2)C(=O)[C@@H](C)C1", "Potency": "0.469 µM (active)"}, {"smiles": "CCCCCCCCC(=O)NCc1ccc(O)c(OC)c1", "max response": -94.9}, {"smiles": "CN1C2CCC(C)(C)C1CC(OC(=O)C(O)(c1cccs1)c1cccs1)C2", "note": "(stereo not given)", "max response": -10.3}, {"smiles": "CN1C[C@@H](NS(=O)(=O)N(C)C)C[C@@H]2c3cccc4c3c(cn4C)C[C@H]21", "max response": -5.36}, {"smiles": "Cc1nnc2n1-c1sc(CCC(=O)N3CCOCC3)cc1C(c1ccccc1Cl)=NC2", "outcome": "inactive"}, {"smiles": "Nc1ccccc1C(=O)OCC(O)CO", "note": "(stereo not given)", "outcome": "inactive"}, {"smiles": "CCN(CC)C(C)C(=O)c1ccccc1", "note": "(stereo not given)", "max response": -27.4}, {"smiles": "ClCCCN1CCN(c2cccc(Cl)c2)CC1", "outcome": "inactive"}, {"smiles": "CCC1(c2ccccc2)CCC(=O)NC1=O", "note": "(stereo not given)", "max response": -5.95}, {"smiles": "CC1Sc2c(C(=O)O)c(=O)c3cc(F)c(N4CCNCC4)cc3n21", "note": "(stereo not given)", "max response": 4.19}, {"smiles": "C=CC[C@]1(O)CC[C@H]2[C@@H]3CCC4=CC(=O)CCC4=C3C=C[C@@]21C", "Potency": "11.9 µM (active)"}, {"smiles": "C[N+]1(CCC(C(N)=O)(c2ccccc2)c2ccccc2)CCCCC1", "outcome": "inactive"}, {"smiles": "COc1cc(N)c(Cl)cc1C(=O)NC1CN2CCC1CC2", "note": "(stereo not given)", "max response": -0.75}, {"smiles": "CN(C)C(=O)Oc1cc(OC(=O)N(C)C)cc(C(O)CNC(C)(C)C)c1", "note": "(stereo not given)", "max response": -17.2}, {"smiles": "CC#C[C@]1(O)CC[C@H]2[C@@H]3C[C@H](C)C4=CC(=O)CC[C@]4(C)[C@H]3CC[C@@]21C", "Potency": "23.7 µM (active)"}, {"smiles": "COc1ccc(C(=O)N2CCCC2=O)cc1", "outcome": "inactive"}, {"smiles": "O=C(O)c1nn(Cc2ccc(Cl)cc2Cl)c2ccccc12", "outcome": "inactive", "max response": -10.4}, {"smiles": "C[N+](C)(C)CCOC(=O)C(O)(c1ccccc1)c1ccccc1", "max response": -0.686}, {"smiles": "CC(C(O)c1ccccc1)N(C)C/C=C/c1ccccc1", "note": "(stereo not given)", "max response": -9.94}, {"smiles": "O=c1[nH]c2cc(Cl)ccc2n1C1CCNCC1", "max response": -8.77}, {"smiles": "CCOC(C(=O)OCCN(C)C)(c1ccccc1)c1ccccc1", "max response": -2.86}, {"smiles": "O=C(CCCCl)c1ccc(F)cc1", "outcome": "inactive"}, {"smiles": "CCCOC(=O)Cc1ccc(OCC(=O)N(CC)CC)c(OC)c1", "max response": -10.1}, {"smiles": "Oc1c(Br)cc(Br)cc1Br", "max response": 2.8}, {"smiles": "CCCC[N+]1(C)[C@@H]2CC(OC(=O)[C@H](CO)c3ccccc3)C[C@H]1[C@@H]1O[C@@H]12", "note": "(stereo not given in full)", "outcome": "inactive"}]}]}
